Test results: paper PMC7862700, “An all-to-all approach to the identification of sequence-specific readers for epigenetic DNA modifications on cytosine”

What was measured:
Experiment in all cases: DAPPL (digital affinity profiling via proximity ligation, sequencing); 10 mM Tris-HCl pH 7.5, 50 mM NaCl, 1 mM DTT, 4% glycerol, room temperature, 30 min; GST-TFs on glutathione beads, 16-mer random dsDNA library, 0.1% formaldehyde crosslink after washing; high values mean tight binding
FEV = biological target: T1, FEV (Homo sapiens, UniProt Q99581 1-238); conditions: protein: recombinant; tags: N-terminal GST; dsDNA, one strand shown
T1 sequence: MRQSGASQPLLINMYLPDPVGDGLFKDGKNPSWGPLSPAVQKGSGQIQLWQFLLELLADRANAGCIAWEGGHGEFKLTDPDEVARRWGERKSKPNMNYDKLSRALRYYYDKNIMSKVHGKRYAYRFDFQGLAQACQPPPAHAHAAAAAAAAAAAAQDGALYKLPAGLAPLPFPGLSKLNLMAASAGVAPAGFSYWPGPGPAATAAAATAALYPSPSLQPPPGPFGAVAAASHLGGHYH
In short: (§1)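 In yeast, human transcription factors were expressed with a GST fusion, then pulled down on glutathione beads and given DNA barcodes. Pooled with a tag-only sample, they were exposed to 200 nmole of a 16-mer random double-stranded DNA library (Tris/NaCl/DTT/glycerol buffer, room temperature, 30 min), washed, crosslinked with 0.1% formaldehyde, proximity-ligated using BsaI/T4 ligase for 1 h at 37 °C, PCR-amplified and read on an Illumina NextSeq500. Each hexamer's frequency of reads for a factor, divided by the matching frequency for the tag-only sample, gives the binding signal.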

ETV5 = ETV5 (Homo sapiens, UniProt P41161 1-510); conditions: protein: recombinant; tags: N-terminal GST; dsDNA, one strand shown
ETV5, sequence (P41161 whole entry): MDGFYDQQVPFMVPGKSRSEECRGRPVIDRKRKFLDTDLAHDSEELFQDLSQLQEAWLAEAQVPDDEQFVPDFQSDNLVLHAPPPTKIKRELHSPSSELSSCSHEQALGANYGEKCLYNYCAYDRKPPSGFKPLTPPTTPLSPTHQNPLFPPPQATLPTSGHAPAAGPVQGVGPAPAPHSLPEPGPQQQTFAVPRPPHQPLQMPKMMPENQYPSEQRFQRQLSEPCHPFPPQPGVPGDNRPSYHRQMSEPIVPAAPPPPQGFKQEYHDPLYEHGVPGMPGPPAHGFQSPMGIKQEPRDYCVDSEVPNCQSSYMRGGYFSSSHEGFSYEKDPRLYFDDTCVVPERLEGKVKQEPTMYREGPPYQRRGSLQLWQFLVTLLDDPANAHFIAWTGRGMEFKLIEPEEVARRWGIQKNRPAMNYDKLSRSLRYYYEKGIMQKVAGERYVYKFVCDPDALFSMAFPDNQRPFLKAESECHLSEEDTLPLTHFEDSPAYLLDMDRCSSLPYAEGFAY
In short: as §1

HSF1 = HSF1 (Homo sapiens, UniProt Q00613 1-529); conditions: protein: recombinant; tags: N-terminal GST; chain copies: 3; dsDNA, one strand shown
HSF1, sequence (Q00613 whole entry): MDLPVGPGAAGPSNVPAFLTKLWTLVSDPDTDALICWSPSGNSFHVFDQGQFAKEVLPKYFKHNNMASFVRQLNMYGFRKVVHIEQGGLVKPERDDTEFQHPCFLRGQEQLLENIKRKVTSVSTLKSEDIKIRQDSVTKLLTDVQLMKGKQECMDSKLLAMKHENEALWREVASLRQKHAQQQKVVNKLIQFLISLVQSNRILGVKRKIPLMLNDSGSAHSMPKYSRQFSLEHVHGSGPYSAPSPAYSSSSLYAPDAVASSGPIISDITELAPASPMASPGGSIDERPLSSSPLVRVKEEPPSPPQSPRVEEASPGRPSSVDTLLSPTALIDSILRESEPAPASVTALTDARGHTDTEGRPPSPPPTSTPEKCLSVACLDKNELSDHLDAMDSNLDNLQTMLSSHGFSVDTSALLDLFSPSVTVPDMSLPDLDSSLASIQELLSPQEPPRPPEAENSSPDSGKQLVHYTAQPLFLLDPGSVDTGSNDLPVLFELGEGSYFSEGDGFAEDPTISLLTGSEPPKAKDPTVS
In short: as §1

SPIC = biological target: T2, SPIC (Homo sapiens, UniProt Q8N5J4 1-248); conditions: protein: recombinant; tags: N-terminal GST; dsDNA, one strand shown
T2 sequence: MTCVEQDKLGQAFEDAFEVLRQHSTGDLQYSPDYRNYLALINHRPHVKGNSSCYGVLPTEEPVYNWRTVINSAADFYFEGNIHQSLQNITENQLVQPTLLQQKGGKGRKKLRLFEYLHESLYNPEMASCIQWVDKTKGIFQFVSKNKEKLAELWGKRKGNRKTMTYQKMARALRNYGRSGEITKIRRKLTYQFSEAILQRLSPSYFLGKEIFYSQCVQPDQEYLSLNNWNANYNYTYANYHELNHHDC
In short: as §1

ELF4 = ELF4 (Homo sapiens, UniProt Q99607 1-663); conditions: protein: recombinant; tags: N-terminal GST; dsDNA, one strand shown
ELF4, sequence (Q99607 whole entry): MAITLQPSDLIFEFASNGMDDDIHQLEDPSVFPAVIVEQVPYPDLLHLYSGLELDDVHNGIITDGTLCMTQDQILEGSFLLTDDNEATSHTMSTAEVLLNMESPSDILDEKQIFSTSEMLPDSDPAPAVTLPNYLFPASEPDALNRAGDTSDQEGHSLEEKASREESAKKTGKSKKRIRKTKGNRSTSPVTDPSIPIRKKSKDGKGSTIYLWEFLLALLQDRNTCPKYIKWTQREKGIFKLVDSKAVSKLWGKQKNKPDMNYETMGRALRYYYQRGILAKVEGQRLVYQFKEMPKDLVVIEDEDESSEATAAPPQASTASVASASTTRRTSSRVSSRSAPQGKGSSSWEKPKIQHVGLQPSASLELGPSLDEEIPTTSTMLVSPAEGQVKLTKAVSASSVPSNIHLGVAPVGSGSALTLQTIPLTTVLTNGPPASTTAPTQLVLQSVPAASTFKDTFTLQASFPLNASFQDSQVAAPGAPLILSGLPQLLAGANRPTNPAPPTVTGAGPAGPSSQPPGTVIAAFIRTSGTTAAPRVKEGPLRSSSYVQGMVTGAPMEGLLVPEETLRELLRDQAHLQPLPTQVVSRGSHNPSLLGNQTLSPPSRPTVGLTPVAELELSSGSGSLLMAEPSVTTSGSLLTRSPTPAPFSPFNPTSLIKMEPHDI
In short: as §1

ELK4 = biological target: T3, ELK4 (Homo sapiens, UniProt P28324-2 1-405); conditions: protein: recombinant; tags: N-terminal GST; dsDNA, one strand shown
T3 sequence: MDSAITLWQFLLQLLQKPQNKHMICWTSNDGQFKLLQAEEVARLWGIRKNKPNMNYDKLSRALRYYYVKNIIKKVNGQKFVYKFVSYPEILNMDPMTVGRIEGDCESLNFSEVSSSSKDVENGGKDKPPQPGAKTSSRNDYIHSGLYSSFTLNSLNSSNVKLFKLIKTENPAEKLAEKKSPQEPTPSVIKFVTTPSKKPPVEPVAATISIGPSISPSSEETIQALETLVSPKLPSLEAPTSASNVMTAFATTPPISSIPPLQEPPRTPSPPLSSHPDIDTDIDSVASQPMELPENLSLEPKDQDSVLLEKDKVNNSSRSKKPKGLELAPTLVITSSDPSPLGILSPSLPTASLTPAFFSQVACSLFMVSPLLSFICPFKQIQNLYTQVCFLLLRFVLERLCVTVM
In short: as §1

ETV2 = biological target: T4, ETV2 (Homo sapiens, UniProt O00321 1-342); conditions: protein: recombinant; tags: N-terminal GST; dsDNA, one strand shown
T4 sequence: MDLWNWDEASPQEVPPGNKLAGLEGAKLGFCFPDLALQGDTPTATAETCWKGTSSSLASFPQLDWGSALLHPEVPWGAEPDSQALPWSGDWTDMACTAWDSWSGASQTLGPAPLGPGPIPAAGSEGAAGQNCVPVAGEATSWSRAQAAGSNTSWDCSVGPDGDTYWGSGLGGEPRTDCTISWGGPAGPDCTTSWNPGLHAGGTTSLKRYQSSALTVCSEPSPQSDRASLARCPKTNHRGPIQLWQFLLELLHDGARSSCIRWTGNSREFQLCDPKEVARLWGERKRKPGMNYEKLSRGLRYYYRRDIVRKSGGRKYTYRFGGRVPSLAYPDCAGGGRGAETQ
In short: as §1

ELF3 = biological target: T5, ELF3 (Homo sapiens, UniProt P78545 1-371); conditions: protein: recombinant; tags: N-terminal GST; dsDNA, one strand shown
T5 sequence: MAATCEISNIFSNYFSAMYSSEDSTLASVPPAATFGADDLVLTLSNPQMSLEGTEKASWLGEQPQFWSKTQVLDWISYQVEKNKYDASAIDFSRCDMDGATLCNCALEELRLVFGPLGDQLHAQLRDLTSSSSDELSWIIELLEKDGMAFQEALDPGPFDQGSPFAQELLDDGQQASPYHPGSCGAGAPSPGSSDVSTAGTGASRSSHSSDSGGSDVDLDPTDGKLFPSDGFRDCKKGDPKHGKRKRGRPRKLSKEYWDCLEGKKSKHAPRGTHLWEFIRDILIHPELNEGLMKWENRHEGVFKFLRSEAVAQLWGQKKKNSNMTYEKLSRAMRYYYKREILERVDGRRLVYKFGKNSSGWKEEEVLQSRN
In short: as §1

CRX = CRX (Homo sapiens, UniProt O43186 1-299); conditions: protein: recombinant; tags: N-terminal GST; dsDNA, one strand shown
CRX, sequence (O43186 whole entry): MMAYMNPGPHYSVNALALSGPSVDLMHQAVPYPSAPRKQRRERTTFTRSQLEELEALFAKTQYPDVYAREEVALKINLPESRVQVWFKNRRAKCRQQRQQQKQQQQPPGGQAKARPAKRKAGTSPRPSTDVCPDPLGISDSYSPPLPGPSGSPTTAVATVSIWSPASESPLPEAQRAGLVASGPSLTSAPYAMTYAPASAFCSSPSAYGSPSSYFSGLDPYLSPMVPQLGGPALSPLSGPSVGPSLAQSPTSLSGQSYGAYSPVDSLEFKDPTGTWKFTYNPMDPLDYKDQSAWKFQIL
In short: as §1

ETV1 = ETV1 (Homo sapiens, UniProt P50549 1-477); conditions: protein: recombinant; tags: N-terminal GST; dsDNA, one strand shown
ETV1, sequence (P50549 whole entry): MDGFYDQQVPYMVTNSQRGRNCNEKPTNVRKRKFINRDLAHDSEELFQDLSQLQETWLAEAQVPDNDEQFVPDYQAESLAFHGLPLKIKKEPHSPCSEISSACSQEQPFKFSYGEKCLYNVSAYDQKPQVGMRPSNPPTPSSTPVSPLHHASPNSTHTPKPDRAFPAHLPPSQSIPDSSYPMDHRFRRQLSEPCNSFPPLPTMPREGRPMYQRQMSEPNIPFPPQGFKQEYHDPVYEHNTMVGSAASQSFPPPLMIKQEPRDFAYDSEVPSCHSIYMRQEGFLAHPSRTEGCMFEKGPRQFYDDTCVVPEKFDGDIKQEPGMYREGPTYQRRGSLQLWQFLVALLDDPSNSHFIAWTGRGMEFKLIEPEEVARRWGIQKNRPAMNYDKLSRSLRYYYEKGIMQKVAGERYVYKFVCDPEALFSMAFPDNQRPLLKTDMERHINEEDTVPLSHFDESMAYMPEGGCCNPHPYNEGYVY
In short: as §1

ERF = biological target: T6, ERF (Homo sapiens, UniProt P50548 1-548); conditions: protein: recombinant; tags: N-terminal GST; dsDNA, one strand shown
T6 sequence: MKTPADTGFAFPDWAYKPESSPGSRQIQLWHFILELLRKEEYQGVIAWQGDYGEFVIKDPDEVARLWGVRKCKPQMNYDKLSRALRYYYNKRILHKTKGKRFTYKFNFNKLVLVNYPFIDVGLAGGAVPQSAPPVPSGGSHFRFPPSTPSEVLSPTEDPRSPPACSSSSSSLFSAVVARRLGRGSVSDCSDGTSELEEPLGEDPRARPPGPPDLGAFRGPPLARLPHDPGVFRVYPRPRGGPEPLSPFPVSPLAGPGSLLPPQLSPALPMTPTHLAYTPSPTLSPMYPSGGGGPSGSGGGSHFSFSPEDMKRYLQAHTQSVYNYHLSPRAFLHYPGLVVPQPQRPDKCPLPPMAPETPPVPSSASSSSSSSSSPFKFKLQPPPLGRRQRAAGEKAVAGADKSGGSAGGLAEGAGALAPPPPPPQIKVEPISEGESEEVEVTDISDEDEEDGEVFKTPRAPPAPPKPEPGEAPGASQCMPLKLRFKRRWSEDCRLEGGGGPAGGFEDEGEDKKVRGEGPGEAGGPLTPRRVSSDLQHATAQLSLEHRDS
In short: as §1

ETV3L = biological target: T7, ETV3L (Homo sapiens, UniProt Q6ZN32 1-361); conditions: protein: recombinant; tags: N-terminal GST; dsDNA, one strand shown
T7 sequence: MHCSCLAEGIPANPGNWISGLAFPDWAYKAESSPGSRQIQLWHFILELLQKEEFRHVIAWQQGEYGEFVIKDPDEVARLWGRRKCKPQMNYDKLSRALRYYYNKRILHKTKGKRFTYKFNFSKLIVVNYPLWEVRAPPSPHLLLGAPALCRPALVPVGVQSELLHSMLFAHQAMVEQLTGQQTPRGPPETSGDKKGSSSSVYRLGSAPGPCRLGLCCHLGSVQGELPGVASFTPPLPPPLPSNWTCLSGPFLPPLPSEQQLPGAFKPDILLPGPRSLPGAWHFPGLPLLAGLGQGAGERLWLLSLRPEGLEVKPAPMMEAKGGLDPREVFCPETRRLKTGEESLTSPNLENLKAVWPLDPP
In short: as §1

ETS2 = biological target: T8, ETS2 (Homo sapiens, UniProt P15036 1-469); conditions: protein: recombinant; tags: N-terminal GST; dsDNA, one strand shown
T8 sequence: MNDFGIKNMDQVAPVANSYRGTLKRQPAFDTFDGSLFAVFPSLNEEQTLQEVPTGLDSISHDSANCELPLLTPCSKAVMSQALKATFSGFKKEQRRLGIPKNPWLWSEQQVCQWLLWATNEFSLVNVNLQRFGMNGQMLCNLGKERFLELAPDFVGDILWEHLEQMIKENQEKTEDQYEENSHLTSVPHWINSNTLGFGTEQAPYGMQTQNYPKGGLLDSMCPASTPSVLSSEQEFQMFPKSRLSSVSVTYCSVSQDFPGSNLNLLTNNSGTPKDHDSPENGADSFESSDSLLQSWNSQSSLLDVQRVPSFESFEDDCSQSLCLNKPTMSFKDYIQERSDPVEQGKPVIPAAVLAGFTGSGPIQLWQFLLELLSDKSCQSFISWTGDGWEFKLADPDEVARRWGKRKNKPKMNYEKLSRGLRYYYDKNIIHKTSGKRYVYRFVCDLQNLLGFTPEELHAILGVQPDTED
In short: as §1

SPDEF = biological target: T9, SPDEF (Homo sapiens, UniProt O95238 1-335); conditions: protein: recombinant; tags: N-terminal GST; dsDNA, one strand shown
T9 sequence: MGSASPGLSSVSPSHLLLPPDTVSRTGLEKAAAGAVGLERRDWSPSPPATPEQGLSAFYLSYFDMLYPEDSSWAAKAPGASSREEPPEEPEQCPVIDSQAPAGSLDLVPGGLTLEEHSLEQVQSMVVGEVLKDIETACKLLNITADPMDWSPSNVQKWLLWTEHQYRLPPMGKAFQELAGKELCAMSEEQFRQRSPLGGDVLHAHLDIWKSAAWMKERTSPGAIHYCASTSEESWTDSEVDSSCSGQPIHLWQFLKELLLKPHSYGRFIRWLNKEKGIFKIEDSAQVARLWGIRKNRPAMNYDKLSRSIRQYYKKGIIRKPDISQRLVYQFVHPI
In short: as §1

ETV7 = biological target: T10, ETV7 (Homo sapiens, UniProt Q9Y603 1-341); conditions: protein: recombinant; tags: N-terminal GST; dsDNA, one strand shown
T10 sequence: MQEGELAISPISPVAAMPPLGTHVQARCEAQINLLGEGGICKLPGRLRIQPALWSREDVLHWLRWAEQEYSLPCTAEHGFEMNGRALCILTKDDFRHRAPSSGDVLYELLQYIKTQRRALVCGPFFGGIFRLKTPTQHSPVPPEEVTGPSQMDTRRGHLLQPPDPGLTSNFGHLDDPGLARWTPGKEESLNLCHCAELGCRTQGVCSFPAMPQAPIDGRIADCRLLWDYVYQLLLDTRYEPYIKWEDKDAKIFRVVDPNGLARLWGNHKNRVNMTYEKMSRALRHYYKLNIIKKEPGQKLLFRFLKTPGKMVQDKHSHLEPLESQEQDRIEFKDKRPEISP
In short: as §1

ELF5 = biological target: T11, ELF5 (Homo sapiens, UniProt Q9UKW6-2 1-255); conditions: protein: recombinant; tags: N-terminal GST; dsDNA, one strand shown
T11 sequence: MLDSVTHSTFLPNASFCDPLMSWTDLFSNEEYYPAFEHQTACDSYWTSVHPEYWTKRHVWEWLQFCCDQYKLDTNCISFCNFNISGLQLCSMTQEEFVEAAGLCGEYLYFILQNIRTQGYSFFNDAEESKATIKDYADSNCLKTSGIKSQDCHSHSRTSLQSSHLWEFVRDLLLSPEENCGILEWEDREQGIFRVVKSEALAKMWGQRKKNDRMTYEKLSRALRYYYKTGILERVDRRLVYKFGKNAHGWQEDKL
In short: as §1

ETV3 = biological target: T12, ETV3 (Homo sapiens, UniProt P41162-2 1-143); conditions: protein: recombinant; tags: N-terminal GST; dsDNA, one strand shown
T12 sequence: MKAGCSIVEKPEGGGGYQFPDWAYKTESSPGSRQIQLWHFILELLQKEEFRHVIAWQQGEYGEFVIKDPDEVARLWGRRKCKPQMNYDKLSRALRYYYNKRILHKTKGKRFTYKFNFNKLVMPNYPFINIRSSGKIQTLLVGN
In short: as §1

ETV6 = ETV6 (Homo sapiens, UniProt P41212 1-452); conditions: protein: recombinant; tags: N-terminal GST; dsDNA, one strand shown
ETV6, sequence (P41212 whole entry): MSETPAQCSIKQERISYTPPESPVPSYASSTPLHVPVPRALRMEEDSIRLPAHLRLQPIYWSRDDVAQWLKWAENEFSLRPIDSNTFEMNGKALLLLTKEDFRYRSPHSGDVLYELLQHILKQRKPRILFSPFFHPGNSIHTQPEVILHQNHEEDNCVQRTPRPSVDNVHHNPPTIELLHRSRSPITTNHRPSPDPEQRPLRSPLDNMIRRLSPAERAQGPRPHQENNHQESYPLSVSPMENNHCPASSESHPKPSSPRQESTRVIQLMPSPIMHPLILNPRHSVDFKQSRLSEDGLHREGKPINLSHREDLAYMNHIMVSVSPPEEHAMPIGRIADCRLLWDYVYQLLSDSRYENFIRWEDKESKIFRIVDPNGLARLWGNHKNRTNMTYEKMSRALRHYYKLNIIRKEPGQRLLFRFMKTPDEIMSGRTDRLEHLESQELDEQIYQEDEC
In short: as §1

## TTTTTA
FEV
  binding signal: 1.34 fold enrichment (6-mer frequency, TF over GST control)
ETV5
  binding signal: 1.3 fold enrichment (6-mer frequency, TF over GST control)
HSF1
  binding signal: 1.42 fold enrichment (6-mer frequency, TF over GST control)
SPIC
  binding signal: 1.32 fold enrichment (6-mer frequency, TF over GST control)
ELF4
  binding signal: 1.34 fold enrichment (6-mer frequency, TF over GST control)
ELK4
  binding signal: 1.37 fold enrichment (6-mer frequency, TF over GST control)
ETV2
  binding signal: 1.38 fold enrichment (6-mer frequency, TF over GST control)
ELF3
  binding signal: 1.43 fold enrichment (6-mer frequency, TF over GST control)
CRX
  binding signal: 1.65 fold enrichment (6-mer frequency, TF over GST control)
ETV1
  binding signal: 1.32 fold enrichment (6-mer frequency, TF over GST control)
ERF
  binding signal: 1.26 fold enrichment (6-mer frequency, TF over GST control)
ETV3L
  binding signal: 1.29 fold enrichment (6-mer frequency, TF over GST control)
ETS2
  binding signal: 1.34 fold enrichment (6-mer frequency, TF over GST control)
SPDEF
  binding signal: 1.29 fold enrichment (6-mer frequency, TF over GST control)
ETV7
  binding signal: 1.35 fold enrichment (6-mer frequency, TF over GST control)
ELF5
  binding signal: 1.27 fold enrichment (6-mer frequency, TF over GST control)
ETV3
  binding signal: 1.4 fold enrichment (6-mer frequency, TF over GST control)
ETV6
  binding signal: 1.33 fold enrichment (6-mer frequency, TF over GST control)
